# Among all 62,000 compounds or so, about 120 (0.19%) were called active. The full list was thinned out, with actives kept by preference. A number with no mark means an inactive call. Rule as the data show it: active = inhibition above about 20% (passing the limit was not always enough); inactive = the rest.
# Target: Coagulation factor XI (Homo sapiens) (UniProt P03951)
# Assay: human factor XIa inhibition by mixtures – biochemical, 10-compound mixtures, primary screen (AID 680);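 also: each value is inhibition by a whole ten-compound pool holding the compound; 0% = enzyme with no mixture and 100% = wells lacking enzyme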
# Settings: purified FXIa, fluorogenic substrate, pooled mixtures; at 5 µM; active compounds read high
# Coagulation factor XI (Homo sapiens), sequence (P03951 19-387 limits assumed): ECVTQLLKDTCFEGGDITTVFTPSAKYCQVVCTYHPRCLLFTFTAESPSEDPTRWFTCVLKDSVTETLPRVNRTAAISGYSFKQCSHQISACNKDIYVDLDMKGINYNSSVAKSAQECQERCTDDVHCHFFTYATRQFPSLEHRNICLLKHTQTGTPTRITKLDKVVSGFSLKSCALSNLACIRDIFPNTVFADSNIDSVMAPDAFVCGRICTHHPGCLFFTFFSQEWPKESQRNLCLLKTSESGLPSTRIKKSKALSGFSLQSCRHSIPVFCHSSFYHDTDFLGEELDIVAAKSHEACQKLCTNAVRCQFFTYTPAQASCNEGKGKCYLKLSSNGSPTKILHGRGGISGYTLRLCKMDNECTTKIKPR
# Coagulation factor XI (Homo sapiens), sequence (P03951 388-625 limits assumed): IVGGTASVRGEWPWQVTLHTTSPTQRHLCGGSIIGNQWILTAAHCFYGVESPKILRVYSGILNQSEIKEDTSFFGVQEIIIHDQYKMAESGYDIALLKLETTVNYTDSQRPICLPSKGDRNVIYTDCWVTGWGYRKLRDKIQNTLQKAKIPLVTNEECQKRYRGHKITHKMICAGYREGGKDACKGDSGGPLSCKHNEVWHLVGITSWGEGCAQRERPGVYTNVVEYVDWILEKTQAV
row,SMILES,inhibition
1,CCCc1[nH]nc2c1C(c1ccc(Br)s1)C(C#N)=C(N)O2 (configuration not stated),7.01%
2,CC(C)c1nnc(NC(=O)C2CCCN2S(=O)(=O)c2ccc(Cl)cc2)s1 (configuration not stated),9.37%
3,COC(C)(C)[C@]12CC(O)(C(C)C)ON1[C@H]1CCCCC1N2O (some centres not stated),-9.49%
4,CCOC(=O)c1sc(/N=C/Nc2nc(C)c(C(=O)OCC)s2)nc1C,5.51%
5,Cc1ccc2nc(-c3ccc(SCC(=O)Nc4cc(C)on4)nc3)[nH]c2c1,-9.14%
6,CCc1ccc(-c2nnn(Cc3nc4ccccc4s3)n2)cc1,9.76%
7,O=C(Cn1nnc(-c2ccc(CN3CCOCC3)cc2)n1)NC1CCCCC1,4.01%
8,CCOC(=O)NC(C(F)(F)F)(C(F)(F)F)P(=O)(c1ccccc1)c1ccccc1,22.6% (active)
9,COC(=O)CNS(=O)(=O)c1ccc(Cc2ccc(S(=O)(=O)NCC(=O)OC)cc2)cc1,13.4%
10,COc1ccc(-c2c(C)nn3c(N4CCC(C(=O)N5CCCCC5)CC4)cc(C)nc23)cc1OC,8.56%
11,CC12CN(Cc3ccccc3)CC(C)(CN(Cc3ccccc3)C1)C2=NO,-5.8%
12,Cc1cc(NC(=O)CCC(=O)N(c2ccccc2)C(C(=O)NC2CCCC2)c2ccncc2)no1 (configuration not stated),10%
13,CCNC(=O)CCc1nc(-c2ccc(C(C)(C)C)cc2)no1,-1.14%
14,Cc1sc2c(c1C)c(=O)n(-c1ccccc1)c1nncn21,0.14%
15,COc1ccc(C)cc1NC(=O)CSc1nc(SC)ns1,6.14%
16,CCc1c(C)nc2ncnn2c1N1CCC(C(=O)NCc2ccc3c(c2)OCO3)CC1,8.05%
17,CCOC(=O)N1CCC(O)(c2cc(C)c(C)cc2C)CC1,9.28%
18,O=C(c1cccc(C(=O)N2CCN(c3ccc(F)cc3)CC2)c1)N1CCN(c2ccc(F)cc2)CC1,0.53%
19,C=CCn1c(SCc2nnc(-c3ccccc3)o2)nnc1C(O)c1ccccc1 (configuration not stated),-17.4%
20,CC1COC2C(O1)N(S(C)(=O)=O)CCN2S(C)(=O)=O (configuration not stated),1.71%
21,CC(=O)NC(C)(C)C1CC=C(C)/C(=N\O)C1 (configuration not stated),6.99%
22,CCC(CC)C(=O)Nc1cc(C(=O)OC)cc(C(=O)OC)c1,-1.44%
23,N=c1c2c3c(sc2ncn1CCCN1CCOCC1)CCCCC3,42.3%
24,c1ccc2c(CNn3cnnc3)cccc2c1,7.96%
25,O=C(Cn1cnc2c(cnn2-c2ccc(F)cc2)c1=O)NCCc1ccccc1,-10.3%

row,SMILES,inhibition
1,CCC(=O)c1ccc(OCC(O)CN2C(=O)NC(C)(C)C2=O)cc1 (configuration not stated),11.4%
2,O=C(OC(C(=O)NC1CCCC1)c1ccc(F)cc1)c1ccno1 (configuration not stated),7.23%
3,CCn1cc(C(=O)N2CCN(C3CCCCC3)CC2)c2cc(OC)c(OC)cc2c1=O,4.42%
4,CCOC(=O)c1cc2sccc2n1Cc1ccc(C#N)cc1,0.72%
5,O=C(O)c1ccc(F)c(S(=O)(=O)Nc2ccccc2)c1,7.12%
6,N#CCCn1ncc2ccccc21,-0.96%
7,CCc1nnc(NC(=O)c2cccs2)s1,5.55%
8,COc1ccc(-c2nnc(SC(C)C#N)o2)cc1 (configuration not stated),-13.7%
9,CCn1c(SCCC(C)C)nnc1-c1c[nH]c2ccccc12,27.8% (active)
10,CC(C)(C)NC(=O)C(c1ccncc1)N(C(=O)CNC(=O)c1ccco1)c1ccc2c(c1)OCO2 (configuration not stated),8.32%
11,CCOC(=O)c1ccc(-n2c(C)nc3c(cnn3-c3ccccc3C)c2=O)cc1,-0.685%
12,COc1ccc(NC(=O)c2c(SC)nsc2SC)cc1,4.24%
13,COc1ccc(CN2C(=O)CN=C2Nc2ccc(C)cc2C)cc1,9.03%
14,CCOC(=O)c1c(C)nc(-c2ccccc2)nc1NC(=O)C(C)C,5.54%
15,Cc1cc(C(=O)N2CCN(c3ccccn3)CC2)c(C)o1,8.12%
16,CC1CCN(c2nc3c(c(=O)[nH]c(=O)n3C)n2CCCc2ccccc2)CC1,-1.49%
17,CCOC(=O)Cn1c(CN(Cc2ccccc2)Cc2ccccc2)nc2c1c(=O)[nH]c(=O)n2C,-7.29%
18,CCSc1nc2c(c(=O)[nH]1)C(c1cccnc1)C(C(=O)OC(C)C)=C(C)N2 (configuration not stated),7.07%
19,Cc1cc(NS(=O)(=O)c2ccccc2)no1,7.83%
20,Cc1nonc1OCCn1nnnc1N,-1.41%
21,CC1CN(c2cc(=O)n(-c3cccc(Br)c3)c(=O)[nH]2)CC(C)O1 (configuration not stated),6.23%
22,CCOC(=O)C1CCN(C(=O)Cc2c(C(=O)O)[nH]c3ccccc23)CC1,6.1%
23,O=C(Nc1ccc(-c2nnc(-c3ccccc3)o2)cc1)C1CCCO1 (configuration not stated),9.26%
24,O=C(CSc1nnc2scc(-c3ccc(F)cc3)n12)NCc1ccco1,2.54%
25,O=C(O)CN(Cc1ccco1)S(=O)(=O)c1ccccc1,2.68%

row,SMILES,inhibition
1,Cc1cccc(NC(=O)C2CCCN2S(=O)(=O)c2ccc(F)cc2)c1C (configuration not stated),23.4% (active)
2,CS(=O)(=O)N1CCCC(C(=O)N2CCOCC2)C1 (configuration not stated),6.58%
3,O=C(CS(=O)(=O)c1cn(Cc2ccc(Cl)cc2)c2ccccc12)N1CCOCC1,-16.2%
4,CCN(CC)CCN1C(=O)C(=O)/C(=C(/O)c2ccccc2)C1c1ccccc1F (configuration not stated),4.21%
5,COC(=O)C1=C(C)NC2=C(C(=O)c3ccccc32)C1c1ccc(-c2ccc(C(=O)O)cc2)o1 (configuration not stated),8.48%
6,CN(C)S(=O)(=O)c1ccc(Oc2ccc(S(=O)(=O)N(C)C)cc2)cc1,7.21%
7,CCOC(=O)Cn1c(N)c(C(=O)OC)sc1=S,-0.995%
8,COc1ccc(CCN2C(=O)c3[nH]nc(-c4ccccc4O)c3C2c2ccc(C)cc2)cc1OC (configuration not stated),8.98%
9,CCN(CC)CCCNC(=O)c1cc(-c2cccc(Cl)c2)on1,5.02%
10,COc1cccc2c(C)c(C(=O)O)[nH]c12,-18%
11,O=C1CC2(CCCCC2)Oc2ccc(OCC(=O)N3CCOCC3)cc21,4.52%
12,O=C(Nc1nnc(CCc2ccccc2)s1)C1CCCO1 (configuration not stated),21.3% (active)
13,COC(=O)[C@H](Cc1ccccc1)NC(=O)N1CC(C)OC(C)C1 (some centres not stated),-17.5%
14,C[N+](C)(C)CCOP(=O)([O-])OC[C@H](O)CO,4.21%
15,CCOC(=O)N1CCC(Nc2c(NCCCN3CCN(c4ccc(OC)cc4)CC3)c(=O)c2=O)CC1,12.6%
16,C=C(C)COc1ccc(-c2n[nH]c(C)c2-c2ccccc2OC)c(O)c1,21.4% (active)
17,CCN1C(=O)/C(=C2\SC(N3CCCCC3)=NC2=O)c2ccccc21,-7.47%
18,CCNc1nc(NCC)nc(N(C)n2cnnc2)n1,-3.07%
19,c1ccc(COc2nsnc2N2CCOCC2)cc1,11.9%
20,O=C1CSC(c2cccc(F)c2)N1c1ccccc1F (configuration not stated),1.83%
21,COc1ccc(CCNC(=O)C2CCCN(Cc3nc(-c4cccc(Cl)c4)oc3C)C2)cc1OC (configuration not stated),10.1%
22,O=C(NC1CCCCC1)N1CCc2[nH]c3ccccc3c2C1,7.75%
23,COc1ccc(Cc2nnc(NS(=O)(=O)Cc3ccccc3)s2)cc1,10.4%
24,CCc1ccccc1N(CC(=O)NCCSCc1ccco1)S(C)(=O)=O,-9.75%
25,COc1ccccc1Cn1c(=S)[nH]c2cc(C(=O)N3CCN(C)CC3)ccc2c1=O,5.3%

row,SMILES,inhibition
1,CCSC(C)CC1C/C(=N/O)c2c(C)noc2C1 (configuration not stated),0.87%
2,COC(=O)c1cc(NC2c3ccccc3C(=O)N2c2ccc(Cl)cn2)cc(C(=O)OC)c1 (configuration not stated),3.54%
3,O=c1c2ccccc2nnn1CSc1nc2sc3c(c2c(=O)n1CC1CCCO1)CCC3 (configuration not stated),0.04%
4,O=C(Cn1nc(Cc2cccnc2)c2ccccc2c1=O)NCC1CCCO1 (configuration not stated),1.16%
5,O=C(Nc1ccccc1)N(Cc1cccnc1)Cc1ccco1,9.03%
6,CCC(=O)Nc1ccc(C(=O)CSc2nnc(CNc3ccc(Cl)cc3)o2)cc1OC,1.04%
7,CCOc1ccccc1NC(=O)C1CCN(S(=O)(=O)c2c(C)nn(C)c2C)CC1,9%
8,CC(C)(C)n1c(=O)[nH]c2c(c1=O)CCC2,5.49%
9,Brc1cccc(-c2nnc3n2CCC3)c1,2.48%
10,CCCCCCC(=O)N(O)C1CC(=O)N(c2ccccc2)C1=O (configuration not stated),1.64%
11,CCN(c1ccccc1)S(=O)(=O)c1ccc(N)cc1,0.065%
12,O=C(CC1(O)C(=O)N(CN2CCOCC2)c2ccccc21)c1ccccc1 (configuration not stated),4.51%
13,CCOC(=O)Nc1ccccc1N1C(=O)c2ccccc2C1=O,7.59%
14,Cc1ccc2nc(NCCCNC(=O)c3cnccn3)c(C#N)cc2c1,-0.515%
15,O=C(CSc1nnc(-c2cccs2)n1-c1ccccc1)N1CCN(C(=O)c2ccco2)CC1,-14.5%
16,CN(C)CCNC(CC(=O)Nc1ccc(Cl)c(Cl)c1)C(=O)O (configuration not stated),0.68%
17,Cc1nc2nc3c(cn2n1)C(=O)CC(c1ccccc1)C3 (configuration not stated),1.31%
18,COc1ccc(-c2n[nH]c(C)c2-c2ccc(OC)c(OC)c2)c(O)c1,5.75%
19,CCC(=O)c1cc2c(cc1NC(=O)c1cccs1)OCCO2,1.74%
20,CCOc1ccc(/C(O)=C2/C(=O)C(=O)N(Cc3cccnc3)C2c2ccc(N(C)C)cc2)c(C)c1 (configuration not stated),-2.04%
21,CCOC(=O)N1CCC(NC(=O)C(C)n2c3ccccc3c3cnn(C)c(=O)c32)CC1 (configuration not stated),-52.1%
22,CCOC(=O)c1c(-n2cnnn2)sc(C)c1C,13.6%
